Laboratory results taken from article PMC11062922 (Nature Chemical Biology, 2023).
Like-named read-outs stand apart in the source and are kept apart here.

Legend:
ACVR1B = conditions: read-out: apparent Kd, n = 1
AURKB = conditions: read-out: apparent Kd, n = 1
[1] = compound concentrations:100 nM and 1000 nM (sheet 'Lestaurtinib' of Supplementary Table 1),run:Lestaurtinib_02339_R1,Plate:MR001
[2] = compound concentrations:100 nM and 1000 nM (sheet 'Lestaurtinib' of Supplementary Table 1),run:Lestaurtinib_02364_R2,Plate:MR002
[3] = compound concentrations:100 nM and 1000 nM (sheet 'Lestaurtinib' of Supplementary Table 1),run:Lestaurtinib_02364_R3,Plate:MR002
[4] = compound concentrations:100 nM and 1000 nM (sheet 'Lestaurtinib' of Supplementary Table 1),run:Lestaurtinib_02367_R2,Plate:MR003
[5] = compound concentrations:100 nM and 1000 nM (sheet 'Lestaurtinib' of Supplementary Table 1),run:Lestaurtinib_02381_R1,Plate:MR004
[6] = compound concentrations:100 nM and 1000 nM (sheet 'Lestaurtinib' of Supplementary Table 1),run:Lestaurtinib_02437_R3,Plate:MR007

Lestaurtinib
potency estimated from few doses (ACVR1B; [1]): 730 nM
potency estimated from few doses (ACVR1B; [2]): 951 nM
potency estimated from few doses (ACVR1B; [3]): 661 nM
potency estimated from few doses (ACVR1B; compound concentrations:100 nM and 1000 nM (sheet 'Lestaurtinib' of Supplementary Table 1),run:Lestaurtinib_02367_R1,Plate:MR003): 671 nM
potency estimated from few doses (ACVR1B; [4]): 684 nM
potency estimated from few doses (ACVR1B; compound concentrations:100 nM and 1000 nM (sheet 'Lestaurtinib' of Supplementary Table 1),run:Lestaurtinib_02367_R3,Plate:MR003): 783 nM
potency estimated from few doses (ACVR1B; [5]): 694 nM
potency estimated from few doses (ACVR1B; compound concentrations:100 nM and 1000 nM (sheet 'Lestaurtinib' of Supplementary Table 1),run:Lestaurtinib_02381_R3,Plate:MR004): 515 nM
potency estimated from few doses (ACVR1B; compound concentrations:100 nM and 1000 nM (sheet 'Lestaurtinib' of Supplementary Table 1),run:Lestaurtinib_02422_R2,Plate:MR006): 951 nM
potency estimated from few doses (ACVR1B; compound concentrations:100 nM and 1000 nM (sheet 'Lestaurtinib' of Supplementary Table 1),run:Lestaurtinib_02437_R1,Plate:MR007): 592 nM
potency estimated from few doses (ACVR1B; [6]): 740 nM
potency estimated from few doses (ACVR1B; compound concentrations:100 nM and 1000 nM (sheet 'Lestaurtinib' of Supplementary Table 1),run:Lestaurtinib_02438_R1,Plate:MR008): 415 nM
potency estimated from few doses (ACVR1B; compound concentrations:100 nM and 1000 nM (sheet 'Lestaurtinib' of Supplementary Table 1),run:Lestaurtinib_02443_R2,Plate:MR009): 855 nM
potency estimated from few doses (ACVR1B; compound concentrations:100 nM and 1000 nM (sheet 'Lestaurtinib' of Supplementary Table 1),run:Lestaurtinib_02443_R3,Plate:MR009): 487 nM
potency estimated from few doses (ACVR1B; compound concentrations:100 nM and 1000 nM (sheet 'Lestaurtinib' of Supplementary Table 1),run:Lestaurtinib_02473_R1,Plate:MR010): 479 nM
potency estimated from few doses (ACVR1B; compound concentrations:100 nM and 1000 nM (sheet 'Lestaurtinib' of Supplementary Table 1),run:Lestaurtinib_02473_R2,Plate:MR010): 674 nM
potency estimated from few doses (ACVR1B; compound concentrations:100 nM and 1000 nM (sheet 'Lestaurtinib' of Supplementary Table 1),run:Lestaurtinib_02482_R1,Plate:MR011): 665 nM
potency estimated from few doses (ACVR1B; compound concentrations:100 nM and 1000 nM (sheet 'Lestaurtinib' of Supplementary Table 1),run:Lestaurtinib_02487_R1,Plate:MR012): 741 nM
potency estimated from few doses (ACVR1B; compound concentrations:100 nM and 1000 nM (sheet 'Lestaurtinib' of Supplementary Table 1),run:Lestaurtinib_02487_R2,Plate:MR012): 754 nM
potency estimated from few doses (ACVR1B; compound concentrations:100 nM and 1000 nM (sheet 'Lestaurtinib' of Supplementary Table 1),run:Lestaurtinib_02487_R3,Plate:MR012): 549 nM
potency estimated from few doses (ACVR1B; compound concentrations:100 nM and 1000 nM (sheet 'Lestaurtinib' of Supplementary Table 1),run:Lestaurtinib_02496_R2,Plate:MR013): 776 nM
potency estimated from few doses (ACVR1B; compound concentrations:100 nM and 1000 nM (sheet 'Lestaurtinib' of Supplementary Table 1),run:Lestaurtinib_02496_R3,Plate:MR013): 965 nM
potency estimated from few doses (ACVR1B; compound concentrations:100 nM and 1000 nM (sheet 'Lestaurtinib' of Supplementary Table 1),run:Lestaurtinib_02566_R1,Plate:MR014): 386 nM
potency estimated from few doses (ACVR1B; compound concentrations:100 nM and 1000 nM (sheet 'Lestaurtinib' of Supplementary Table 1),run:Lestaurtinib_02566_R3,Plate:MR014): 479 nM
potency estimated from few doses (ACVR1B; compound concentrations:100 nM and 1000 nM (sheet 'Lestaurtinib' of Supplementary Table 1),run:Lestaurtinib_02577_R3,Plate:MR016): 422 nM
potency estimated from few doses (ACVR1B; compound concentrations:100 nM and 1000 nM (sheet 'Lestaurtinib' of Supplementary Table 1),run:Lestaurtinib_02584_R1,Plate:MR017): 545 nM
potency estimated from few doses (ACVR1B; compound concentrations:100 nM and 1000 nM (sheet 'Lestaurtinib' of Supplementary Table 1),run:Lestaurtinib_02584_R2,Plate:MR017): 970 nM
potency estimated from few doses (ACVR1B; compound concentrations:100 nM and 1000 nM (sheet 'Lestaurtinib' of Supplementary Table 1),run:Lestaurtinib_02584_R3,Plate:MR017): 748 nM
potency estimated from few doses (ACVR1B; compound concentrations:100 nM and 1000 nM (sheet 'Lestaurtinib' of Supplementary Table 1),run:Lestaurtinib_02601_R1,Plate:MR018): 559 nM
potency estimated from few doses (ACVR1B; compound concentrations:100 nM and 1000 nM (sheet 'Lestaurtinib' of Supplementary Table 1),run:Lestaurtinib_02601_R3,Plate:MR018): 707 nM
potency estimated from few doses (ACVR1B; compound concentrations:100 nM and 1000 nM (sheet 'Lestaurtinib' of Supplementary Table 1),run:Lestaurtinib_02606_R1,Plate:MR019): 628 nM
potency estimated from few doses (ACVR1B; compound concentrations:100 nM and 1000 nM (sheet 'Lestaurtinib' of Supplementary Table 1),run:Lestaurtinib_02606_R3,Plate:MR019): 836 nM
potency estimated from few doses (ACVR1B; compound concentrations:100 nM and 1000 nM (sheet 'Lestaurtinib' of Supplementary Table 1),run:Lestaurtinib_02624_R1,Plate:MR020): 613 nM
potency estimated from few doses (ACVR1B; compound concentrations:100 nM and 1000 nM (sheet 'Lestaurtinib' of Supplementary Table 1),run:Lestaurtinib_02624_R3,Plate:MR020): 724 nM
potency estimated from few doses (ACVR1B; compound concentrations:100 nM and 1000 nM (sheet 'Lestaurtinib' of Supplementary Table 1),run:Lestaurtinib_02724_R1,Plate:MR021): 624 nM
potency estimated from few doses (ACVR1B; compound concentrations:100 nM and 1000 nM (sheet 'Lestaurtinib' of Supplementary Table 1),run:Lestaurtinib_02724_R2,Plate:MR021): 755 nM
potency estimated from few doses (ACVR1B; compound concentrations:100 nM and 1000 nM (sheet 'Lestaurtinib' of Supplementary Table 1),run:Lestaurtinib_02741_R3,Plate:MR023): 712 nM
potency estimated from few doses (ACVR1B; compound concentrations:100 nM and 1000 nM (sheet 'Lestaurtinib' of Supplementary Table 1),run:Lestaurtinib_02748_R1,Plate:MR024): 417 nM
potency estimated from few doses (ACVR1B; compound concentrations:100 nM and 1000 nM (sheet 'Lestaurtinib' of Supplementary Table 1),run:Lestaurtinib_02748_R2,Plate:MR024): 745 nM
potency estimated from few doses (ACVR1B; compound concentrations:100 nM and 1000 nM (sheet 'Lestaurtinib' of Supplementary Table 1),run:Lestaurtinib_02752_R3,Plate:MR025): 724 nM
potency estimated from few doses (ACVR1B; compound concentrations:100 nM and 1000 nM (sheet 'Lestaurtinib' of Supplementary Table 1),run:Lestaurtinib_02765_R1,Plate:MR026): 811 nM
potency estimated from few doses (ACVR1B; compound concentrations:100 nM and 1000 nM (sheet 'Lestaurtinib' of Supplementary Table 1),run:Lestaurtinib_02765_R2,Plate:MR026): 488 nM
potency estimated from few doses (ACVR1B; compound concentrations:100 nM and 1000 nM (sheet 'Lestaurtinib' of Supplementary Table 1),run:Lestaurtinib_02766_R3,Plate:MR027): 495 nM
potency estimated from few doses (ACVR1B; compound concentrations:100 nM and 1000 nM (sheet 'Lestaurtinib' of Supplementary Table 1),run:Lestaurtinib_02768_R2,Plate:MR028): 577 nM
potency estimated from few doses (ACVR1B; compound concentrations:100 nM and 1000 nM (sheet 'Lestaurtinib' of Supplementary Table 1),run:Lestaurtinib_02768_R3,Plate:MR028): 533 nM
potency estimated from few doses (ACVR1B; compound concentrations:100 nM and 1000 nM (sheet 'Lestaurtinib' of Supplementary Table 1),run:Lestaurtinib_02795_R1,Plate:MR022): 857 nM
potency estimated from few doses (ACVR1B; compound concentrations:100 nM and 1000 nM (sheet 'Lestaurtinib' of Supplementary Table 1),run:Lestaurtinib_02795_R2,Plate:MR022): 563 nM
potency estimated from few doses (ACVR1B; compound concentrations:100 nM and 1000 nM (sheet 'Lestaurtinib' of Supplementary Table 1),run:Lestaurtinib_02795_R3,Plate:MR022): 806 nM
potency estimated from few doses (ACVR1B; compound concentrations:100 nM and 1000 nM (sheet 'Lestaurtinib' of Supplementary Table 1),run:Lestaurtinib_02802_R1,Plate:MR029): 480 nM
potency estimated from few doses (ACVR1B; compound concentrations:100 nM and 1000 nM (sheet 'Lestaurtinib' of Supplementary Table 1),run:Lestaurtinib_02802_R2,Plate:MR029): 584 nM
potency estimated from few doses (ACVR1B; compound concentrations:100 nM and 1000 nM (sheet 'Lestaurtinib' of Supplementary Table 1),run:Lestaurtinib_02802_R3,Plate:MR029): 656 nM
potency estimated from few doses (ACVR1B; compound concentrations:100 nM and 1000 nM (sheet 'Lestaurtinib' of Supplementary Table 1),run:Lestaurtinib_02896_R1,Plate:MR030): 549 nM
potency estimated from few doses (ACVR1B; compound concentrations:100 nM and 1000 nM (sheet 'Lestaurtinib' of Supplementary Table 1),run:Lestaurtinib_02896_R3,Plate:MR030): 494 nM
potency estimated from few doses (ACVR1B; compound concentrations:100 nM and 1000 nM (sheet 'Lestaurtinib' of Supplementary Table 1),run:Lestaurtinib_03172_R1,Plate:MR031): 377 nM
potency estimated from few doses (ACVR1B; compound concentrations:100 nM and 1000 nM (sheet 'Lestaurtinib' of Supplementary Table 1),run:Lestaurtinib_03172_R2,Plate:MR031): 568 nM
potency estimated from few doses (ACVR1B; compound concentrations:100 nM and 1000 nM (sheet 'Lestaurtinib' of Supplementary Table 1),run:Lestaurtinib_03172_R3,Plate:MR031): 598 nM
potency estimated from few doses (ACVR1B; compound concentrations:100 nM and 1000 nM (sheet 'Lestaurtinib' of Supplementary Table 1),run:Lestaurtinib_03252_R2,Plate:MR032): 547 nM
potency estimated from few doses (ACVR1B; compound concentrations:100 nM and 1000 nM (sheet 'Lestaurtinib' of Supplementary Table 1),run:Lestaurtinib_03260_R2,Plate:MR033): 551 nM
potency estimated from few doses (ACVR1B; compound concentrations:100 nM and 1000 nM (sheet 'Lestaurtinib' of Supplementary Table 1),run:Lestaurtinib_03260_R3,Plate:MR033): 778 nM
potency estimated from few doses (AURKB; [1]): 261 nM
potency estimated from few doses (AURKB; compound concentrations:100 nM and 1000 nM (sheet 'Lestaurtinib' of Supplementary Table 1),run:Lestaurtinib_02339_R2,Plate:MR001): 143 nM
potency estimated from few doses (AURKB; compound concentrations:100 nM and 1000 nM (sheet 'Lestaurtinib' of Supplementary Table 1),run:Lestaurtinib_02364_R1,Plate:MR002): 260 nM
potency estimated from few doses (AURKB; [2]): 159 nM
potency estimated from few doses (AURKB; [3]): 220 nM
potency estimated from few doses (AURKB; [4]): 304 nM
potency estimated from few doses (AURKB; [5]): 278 nM
potency estimated from few doses (AURKB; compound concentrations:100 nM and 1000 nM (sheet 'Lestaurtinib' of Supplementary Table 1),run:Lestaurtinib_02381_R2,Plate:MR004): 232 nM
potency estimated from few doses (AURKB; compound concentrations:100 nM and 1000 nM (sheet 'Lestaurtinib' of Supplementary Table 1),run:Lestaurtinib_02407_R2,Plate:MR005): 132 nM
potency estimated from few doses (AURKB; compound concentrations:100 nM and 1000 nM (sheet 'Lestaurtinib' of Supplementary Table 1),run:Lestaurtinib_02407_R3,Plate:MR005): 268 nM
potency estimated from few doses (AURKB; compound concentrations:100 nM and 1000 nM (sheet 'Lestaurtinib' of Supplementary Table 1),run:Lestaurtinib_02422_R1,Plate:MR006): 157 nM
potency estimated from few doses (AURKB; [6]): 26.5 nM
potency estimated from few doses (AURKB; compound concentrations:100 nM and 1000 nM (sheet 'Lestaurtinib' of Supplementary Table 1),run:Lestaurtinib_02438_R2,Plate:MR008): 158 nM
